According to PubChem BioAssay (Tox21):
Records with an inconclusive call do not appear. The source made the active and inactive calls. The call rests on the fitted dose curve; in most records, active means well fitted inhibition curve with a large enough effect in the signal ratio in the repeat runs (not every such curve was filed as active); inconclusive means weak or mixed curves, or effect the other way; inactive means no such curve, though single readings can be large or run the other way; the % refers to the signal ratio.

The compounds below were run against Glucocorticoid receptor (Homo sapiens) (UniProt P04150) (assay: qHTS assay to identify small molecule antagonists of the glucocorticoid receptor (GR) signaling pathway (AID 720692)). Conditions: GR-bla HeLa, beta-lactamase FRET ratio, dexamethasone-stimulated, 18 h; series mostly up to 58.5 µM.
Sequence of Glucocorticoid receptor (Homo sapiens) (P04150 whole entry, looked up): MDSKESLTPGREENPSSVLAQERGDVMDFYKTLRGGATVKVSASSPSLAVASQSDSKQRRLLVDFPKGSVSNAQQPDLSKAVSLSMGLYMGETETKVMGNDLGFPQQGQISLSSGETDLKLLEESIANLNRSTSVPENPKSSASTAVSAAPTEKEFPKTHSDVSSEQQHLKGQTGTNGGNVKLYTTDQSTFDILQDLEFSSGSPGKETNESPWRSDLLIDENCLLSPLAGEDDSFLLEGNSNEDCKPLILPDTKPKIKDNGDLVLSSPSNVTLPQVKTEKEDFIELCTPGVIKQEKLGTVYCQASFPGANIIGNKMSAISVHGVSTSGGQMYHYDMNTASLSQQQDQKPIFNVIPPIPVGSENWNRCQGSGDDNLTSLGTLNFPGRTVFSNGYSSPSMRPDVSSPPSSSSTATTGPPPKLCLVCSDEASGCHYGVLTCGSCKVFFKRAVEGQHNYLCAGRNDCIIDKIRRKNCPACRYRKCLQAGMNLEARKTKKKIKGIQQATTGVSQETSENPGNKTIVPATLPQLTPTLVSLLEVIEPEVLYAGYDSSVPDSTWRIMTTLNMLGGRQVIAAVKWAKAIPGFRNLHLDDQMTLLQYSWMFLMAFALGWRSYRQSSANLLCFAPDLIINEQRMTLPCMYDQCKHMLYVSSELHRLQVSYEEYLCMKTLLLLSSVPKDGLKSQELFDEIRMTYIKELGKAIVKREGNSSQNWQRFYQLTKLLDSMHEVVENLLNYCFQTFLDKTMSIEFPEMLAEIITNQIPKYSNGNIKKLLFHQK
Text: U.S. Tox21 Program National Center for Advancing Translational Sciences [NCATS] NIH Chemical Genomics Center [NCGC] U.S. Environmental Protection Agency [EPA] National Institutes of Environmental Health Sciences [NIEHS] National Toxicology Program [NTP] U.S. Food and Drug Administration [FDA] Tox21 Assay Overview: The Glucocorticoid receptor (GR) is one of the members of the nuclear receptor family of ligand-dependent transcription factors. GR plays a critical role in carbohydrate, protein and lipid metabolisms and programmed cell death. CellSensor GR-bla HeLa cell line (Invitrogen) contains a beta-lactamase reporter gene under the control of the glucocorticoid response element stably integrated into HeLa cells, a cervical cancer cell line that expresses glucocorticoid receptor. The activation of the reporter gene under culture conditions can be detected by fluorescence intensity. This cell line has been used to screen the Tox21 10K compound library and to identify the compounds that inhibit the GR signaling.
Tox21 Assay Protocol Summary: The GR-bla HeLa cells were dispensed at 1500 cells/5 ul/well in 1536-well black wall/clear bottom plates using a Multidrop Combi (ThermoFisher Scientific, Waltham, MA) dispenser. After the assay plates were incubated at a 37 C/5% CO2 incubator for 4 hours, 23 nL of compounds dissolved in DMSO, positive controls or DMSO only was transferred to the assay plate by a pintool station (Kalypsys, San Diego, CA), followed by addition of 1 uL of dexamethasone (5 nM, final concentration in the well). The plates were incubated at 37 C for 18 hours. After 1 uL of LiveBLAzerTM B/G FRET substrate was added using a Flying Reagent Dispenser (Aurora Discovery, San Diego, CA), the plates were incubated at room temperature for 2 hours, and fluorescence intensity was measured by an Envision plate reader (PerkinElmer, Shelton, CT).
On the % scale 0 is the no-effect control and ±100 the full control effect.

| SMILES | outcome | activity change, negative = inhibition |
| --- | --- | --- |
| CNCCc1ccccn1 | inactive |  |
| C=CCN(CC=C)CC=C | inactive |  |
| Cc1ccccc1OCC(=O)O | inactive |  |
| C=CCN1CCc2nc(N)sc2CC1 | inactive |  |
| CC(C)(C)OC=O | inactive |  |
| Cc1ccc(Br)cc1 | inactive |  |
| COc1cnc(NS(=O)(=O)c2ccc(N)cc2)nc1 | inactive |  |
| Cc1cc(C)c(N)c(Cl)c1 | inactive |  |
| CN(C)CCC[C@@]1(c2ccc(F)cc2)OCc2cc(C#N)ccc21 | inactive |  |
| C=CCn1cc[n+](C)c1 | inactive |  |
| CC(=O)Nc1ccc(S(=O)(=O)Nc2cc(C)on2)cc1 | inactive |  |
| c1cc2ccc3ccc4ccc5cccc6c(c1)c2c3c4c56 |  | 4.22% [at 3.15 µM] (inactive) |
| CCCCCCCCCCCC(C)=O | inactive |  |
| O=c1c(O)c(O)c1=O | inactive |  |
| CCCCCCCCCCCCCCCC(=O)OC | inactive |  |
| CCOC(=O)[C@H](CCc1ccccc1)N[C@H]1CS[C@H](c2cccs2)CN(CC(=O)O)C1=O | inactive |  |
| CCCCN1C(=O)c2ccccc2C1=O | inactive |  |
| CN(C)CCc1c[nH]c2ccc(C[C@H]3COC(=O)N3)cc12 | inactive |  |
| C=CCON/C(CCC)=C1\C(=O)CC(C)(C)C(C(=O)OC)=C1O | inactive |  |
| COC(=O)C(c1ccccc1Cl)N1CCc2sccc2C1 (stereo not given) | inactive |  |

| SMILES | outcome | activity change, negative = inhibition |
| --- | --- | --- |
| CNC(C)=O | inactive |  |
| O=C1Nc2ccccc2C1=O | inactive |  |
| COc1cc2nc(N3CCN(C(=O)C4CCCO4)CC3)nc(N)c2cc1OC (stereo not given) | inactive |  |
| CCCCCC(CC)OC(=O)CCCOc1ccc(Cl)cc1Cl (stereo not given) | inactive |  |
| CCCCCCC(O)CO (stereo not given) | inactive |  |
| CCCCCCCCCCCCCCBr | inactive |  |
| CC/C=C\CCCCCCCCCCOC(C)=O | inactive |  |
| CC(C)(C)NCC(O)COc1cccc2c1CCC(=O)N2 (stereo not given) | inactive |  |
| CCOCCOCCOC(C)=O | inactive |  |
| COc1cc(NS(=O)(=O)c2ccc(N)cc2)ncn1 | inactive |  |
| O=C(OOC(=O)c1ccccc1)c1ccccc1 | inactive |  |
| CN1CCN(C(=O)C2CCCCC2)CC1 | inactive |  |
| CCN(CC)CC | inactive |  |
| CSC(=O)c1cccc2nnsc12 | inactive |  |
| Cc1cc(N)no1 | inactive |  |
| CCCC(C)C(O)CC (stereo not given) | inactive |  |
| CC[N+](C)(CC)CC | inactive |  |
| C[C@@H]1NC(=O)[C@@H](N)CNC(=O)[C@H](C2CCNC(N)=N2)NC(=O)/C(=C/NC(N)=O)NC(=O)[C@H](CNC(=O)C[C@@H](N)CCCN)NC1=O (stereo not given in full) | inactive |  |
| CC(C)(C)C(=O)CC(=O)C(C)(C)C | inactive |  |
| CCc1ncc(C)[nH]1 | inactive |  |
